These results are taken from PubChem BioAssay (NCATS).

Each structure is given as a SMILES string. Inconclusive results are not listed. Activity calls are given as the source filed them. Unless noted, calls come from the whole dose curve; as a rule, active = well fitted curve in the direction sought with a large enough effect; inconclusive = small, poorly fitted or top-dose-only effect, or another doubt; inactive = no such curve, though single readings can be large; an effect the other way counts as inactive or inconclusive.

Assay [1] in a line: qHTS for differential inhibitors of proliferation of Plasmodium falciparum line Dd2 (AID 1882). Note: nearly all actives have a fitted effect of over 65% in size. Note: potency is the fitted concentration of half-maximal effect. As to conditions: Potency: Plasmodium falciparum Dd2 proliferation inhibition. An outline of the steps:
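SYBR Green I DNA fluorescence read-out, ex 485/em 535 nm. Signals were normalized to 0.29 uM artemisinin and DMSO wells, then corrected using vehicle-only plates flanking each stack. Parasite growth ran 72 h in erythrocytes before lysis.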

A short description of assay [2]: qHTS for differential inhibitors of proliferation of Plasmodium falciparum line W2 (AID 1883).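 Note: parasites grown with compound for 72 h before lysis and staining.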 Note: potency is the fitted concentration of half-maximal effect. The conditions noted are these: Potency: Plasmodium falciparum W2 proliferation inhibition.
Assay [3] can be described thus: qHTS for differential inhibitors of proliferation of Plasmodium falciparum line HB3 (AID 1886).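 Note: parasites grown with compound for 72 h before SYBR Green readout.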 Note: potency is the fitted concentration of half-maximal effect. The conditions noted are these: Potency: Plasmodium falciparum HB3 proliferation inhibition.
Assay [4] addresses Ferritin light chain (Equus caballus) (UniProt P02791). Briefly: qHTS Validation Assay for Identification of Novel General Anesthetics (AID 2323). Note: series mostly up to about 77 µM. An outline of the steps:
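Competitive displacement of profluorescent 1-aminoanthracene (1-AMA, 50% saturated solution in PBS) from 10 uM horse-spleen apoferritin. Compounds incubated 10 min at room temperature; fluorescence read at 380 nm excitation/535 nm emission, normalized to free 1-AMA and complex, fitted with four-parameter Hill equation.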

Assay [5] deals with ATP-dependent DNA helicase Q1 (Homo sapiens) (UniProt P46063). Briefly: qHTS Validation Assay for Inhibitors of RecQ-Like Dna Helicase 1 (RECQ1) (AID 2353). An outline of the steps:
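50 nM RECQ1T1 preincubated 15 min with compound in Tris pH 8.0 buffer with MgCl2, DTT, Tween-20 and 2.5 ug/ml poly(dI-dC); started with 200 nM TAMRA/BHQ-2 forked duplex and 2 mM ATP. Unwinding read as fluorescence (525/598 nm), two reads 2 h apart.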

Assay [6] can be described thus: Cytometric Cell-Based qHTS for Inhibitors of the mTORC1 Signaling Pathway in MEF (Tsc2-/-, p53-/-) Cells (AID 2660).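 Note: percent of cells above a phospho-rpS6 to PI ratio cutoff in each well; series mostly up to about 38 µM.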 The method in brief: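 Percent of cells positive for normalized phospho-S6 staining is reported, with the cutoff set from rapamycin (7.5 nM) versus DMSO wells. Tsc2-/-, p53-/- MEFs received compound for 24 hrs.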
Assay [7] in a line: High Content Imaging Cell-Based qHTS for Inhibitors of the mTORC1 Signaling Pathway in MEF (Tsc2-/-, p53-/-) Cells (AID 2666).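 Note: percent of cells scored positive for phospho-rpS6 Ser235/236 immunostaining by imaging.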 An outline of the steps: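 Read-out: % positive cells per well, with thresholds from highest- and lowest-signal wells, based on phospho-rpS6 (Ser235/236) intensity normalized to Hoechst nuclear stain. Cells: Tsc2-/-, p53-/- MEFs carrying empty vector; compound 24 hrs, 37 degree Celsius.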

Assay [8] can be described thus: High Content Imaging Cell-Based qHTS for Inhibitors of the mTORC1 Signaling Pathway in MEF Cells (AID 2667).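 Note: Tsc2-/- p53-/- MEFs stably re-expressing wild-type Tsc2 exposed 24 h; series mostly up to about 38 µM.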 An outline of the steps: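 MEF (Tsc2-/-, p53-/-, WT Tsc2 re-expressed); cpd 24 h, 37 °C; PFA fix; Alexa-488 anti-p-rpS6 Ser235/236, PI, Hoechst; IN Cell imaging; Hoechst/Alexa-488 intensity ratio; % active cells, thresholds set from rapamycin and DMSO wells.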

A short description of assay [9]: Validation screen for small molecules that induce DNA re-replication in MCF 10A normal breast cells (AID 463097). Note: nearly all actives have a fitted effect of over 60% in size. The method in brief:
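Readout: Hoechst nuclear fluorescence intensity, 405 ex / 500-530 em, by scanning plate imager; re-replication scored as increase in nuclei with elevated DNA content. Cells exposed to compound 48 hr, 37 C, 5% CO2 beforehand.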

Assay [10] deals with Ubiquitin carboxyl-terminal hydrolase 2 (Homo sapiens) (UniProt O75604). Briefly: qHTS Validation Assay for Inhibitors of Ubiquitin-specific Protease USP2a Using CHOP2 as the Reporter (AID 463106). The method in brief:
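USP2 core (10nM final) was preincubated with compound for 30min at RT in 20mM Tris-HCl pH 8.0, 2mM CaCl2, 2mM beta-mercaptoethanol, 0.05% CHAPS. Ub-CHOP2 and reporter substrate (25nM each) were added, and fluorescence (Ex 485/Em 531nm) was read after 60min.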

The target in assay [11] is DNA polymerase III PolC-type (Bacillus subtilis (strain 168)) (UniProt P13267). The experiment in a line: qHTS Validation Assay for the Inhibitors of DNA Replication in Gram-Positive Bacteria (AID 485295). Note: potency is the fitted concentration of half-maximal effect. An outline of the steps:
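Reconstituted B. subtilis holoenzyme (Pol III, beta clamp, SSB, primase) was preincubated with compound at room temperature, then given single-stranded circular M13Gori plus dNTPs and NTPs. EDTA-containing PicoGreen stopped the reaction, and dsDNA product was read by fluorescence.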

Assay [12] addresses Tumor susceptibility gene 101 protein (Homo sapiens) (UniProt Q99816). Briefly: qHTS Validation Assay for Iinhibitors of HIV-1 Budding by Blocking the Interaction of PTAP/TSG101 (AID 485342; calls by dose curve). An outline of the steps: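 Tsg101 binding domain (10 uM final) in pH 7.5 HEPES/NaCl/Tween 20/EDTA/TCEP buffer was mixed with pin-transferred compounds, then FITC-labeled PTAP peptide (50 nM final) was added; after 20 min at r.t., fluorescence polarization was read.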

Assay [13] is described as follows: qHTS Validation Assay to Find Inhibitors of Chronic Active B-Cell Receptor Signaling (AID 485345; active = well fitted curve in the direction sought with a large enough effect in the main read-out, with a control signal flat, not every such curve was filed as active). The method in brief:
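TMD8 ABC-DLBCL cells with dox-inducible green luciferase–IκBα fusion and red native luciferase; compounds 46 uM–3 nM, 4 h at 37C with doxycycline in 0.5% FBS IMDM. Green/red ratio normalized to basal and 10 uM MG-132.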

Assay [14] concerns the target Beta-2 adrenergic receptor (Homo sapiens) (UniProt P07550). The experiment in a line: qHTS validation assay of beta-arrestin-biased ligands of beta2-adrenergic receptor (AID 485366). An outline of the steps: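 Luminescence from a tTA-responsive luciferase, induced when recombinant beta-arrestin is recruited to recombinant beta2-AR, served as the agonism signal. Cells were exposed to compound for 18 hr at 37 degrees C; titrations spanned up to 46 microM.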

Assay [15] can be described thus: Cytometry Cell-Based qHTS for Inhibitors of the mTORC1 Signaling Pathway in MEF cells (AID 2668).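 Note: Tsc2-/- p53-/- mouse embryonic fibroblasts stably re-expressing wild-type Tsc2; percent cells positive for phospho-rpS6 Ser235/236 relative to propidium iodide stain; series mostly up to about 38 µM.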 The method in brief:
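WT MEFs (Tsc2-/-, p53-/- stably re-expressing WT Tsc2) in DMEM + 10% FBS received compounds 24 hrs after plating, for 24 hrs at 37 degree Celsius. Fixed cells stained with Alexa-488 anti-phospho-rpS6 Ser235/236 and propidium iodide; laser-scanning cytometry read-out.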

Assay [16] can be described thus: qHTS Assay for Modulators of Human Peripheral Myelin Protein 22 (PMP22) Expression/Activity (AID 1967; active = well fitted curve in the direction sought with a large enough effect in the signal ratio; the % refers to the signal ratio). An outline of the steps:
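MSC80 mouse Schwann cells stably carrying Pmp22 promoter–green click beetle luciferase plus EF-alpha–red luciferase control were dosed for 24h at 37 °C. Dual-colour luminescence was filter-overlap corrected; %Activity came from green/red ratio versus untreated cells.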

Tumor susceptibility gene 101 protein (Homo sapiens), sequence (Q99816 whole entry, looked up, the tested form may be a part): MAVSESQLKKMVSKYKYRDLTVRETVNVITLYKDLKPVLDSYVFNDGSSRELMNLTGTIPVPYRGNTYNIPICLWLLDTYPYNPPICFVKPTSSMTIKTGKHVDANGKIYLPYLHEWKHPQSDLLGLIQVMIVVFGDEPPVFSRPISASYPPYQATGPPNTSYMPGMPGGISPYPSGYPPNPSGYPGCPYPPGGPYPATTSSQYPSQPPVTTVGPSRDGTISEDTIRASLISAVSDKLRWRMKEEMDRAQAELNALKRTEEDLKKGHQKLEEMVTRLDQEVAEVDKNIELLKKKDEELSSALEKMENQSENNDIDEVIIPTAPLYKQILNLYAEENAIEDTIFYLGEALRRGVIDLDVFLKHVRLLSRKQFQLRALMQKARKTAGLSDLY
DNA polymerase III PolC-type (Bacillus subtilis (strain 168)), sequence (P13267 whole entry, looked up): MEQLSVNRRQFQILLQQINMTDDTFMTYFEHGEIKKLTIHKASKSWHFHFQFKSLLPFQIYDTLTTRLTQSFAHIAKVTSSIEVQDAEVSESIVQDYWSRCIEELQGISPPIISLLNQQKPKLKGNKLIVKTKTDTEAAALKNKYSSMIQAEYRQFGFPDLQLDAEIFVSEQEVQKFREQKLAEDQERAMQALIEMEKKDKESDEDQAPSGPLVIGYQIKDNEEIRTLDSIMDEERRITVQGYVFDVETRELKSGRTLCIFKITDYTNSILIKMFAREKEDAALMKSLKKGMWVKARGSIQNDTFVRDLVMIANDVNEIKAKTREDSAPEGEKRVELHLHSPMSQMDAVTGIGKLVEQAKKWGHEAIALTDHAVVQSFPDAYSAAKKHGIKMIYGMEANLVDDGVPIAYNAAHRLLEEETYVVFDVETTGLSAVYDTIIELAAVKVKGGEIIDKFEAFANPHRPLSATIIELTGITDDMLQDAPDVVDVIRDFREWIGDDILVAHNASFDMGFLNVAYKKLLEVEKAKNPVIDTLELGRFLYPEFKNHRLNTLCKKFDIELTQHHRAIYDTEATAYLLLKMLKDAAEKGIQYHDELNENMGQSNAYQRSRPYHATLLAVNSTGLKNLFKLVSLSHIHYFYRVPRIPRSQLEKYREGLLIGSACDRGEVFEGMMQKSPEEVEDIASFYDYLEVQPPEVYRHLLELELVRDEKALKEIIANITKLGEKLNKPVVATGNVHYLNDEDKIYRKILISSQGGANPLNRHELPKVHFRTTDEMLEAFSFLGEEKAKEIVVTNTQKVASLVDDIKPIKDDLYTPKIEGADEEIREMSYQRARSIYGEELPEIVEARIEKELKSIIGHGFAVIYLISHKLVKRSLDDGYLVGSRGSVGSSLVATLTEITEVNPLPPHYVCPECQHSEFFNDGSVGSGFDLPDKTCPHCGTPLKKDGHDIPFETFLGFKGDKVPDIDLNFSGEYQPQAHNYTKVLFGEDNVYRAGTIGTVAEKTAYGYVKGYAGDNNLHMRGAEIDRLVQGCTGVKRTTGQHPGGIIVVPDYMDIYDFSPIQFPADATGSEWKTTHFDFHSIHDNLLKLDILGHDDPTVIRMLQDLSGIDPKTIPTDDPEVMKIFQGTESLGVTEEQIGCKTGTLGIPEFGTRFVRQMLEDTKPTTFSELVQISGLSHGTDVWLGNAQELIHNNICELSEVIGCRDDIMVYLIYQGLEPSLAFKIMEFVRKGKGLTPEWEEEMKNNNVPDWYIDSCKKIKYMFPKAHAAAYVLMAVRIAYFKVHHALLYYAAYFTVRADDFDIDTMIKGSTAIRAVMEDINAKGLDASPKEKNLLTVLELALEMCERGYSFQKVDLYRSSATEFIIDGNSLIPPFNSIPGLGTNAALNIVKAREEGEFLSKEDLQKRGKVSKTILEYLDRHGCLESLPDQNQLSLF
Ferritin light chain (Equus caballus), sequence (P02791 2-175 limits assumed): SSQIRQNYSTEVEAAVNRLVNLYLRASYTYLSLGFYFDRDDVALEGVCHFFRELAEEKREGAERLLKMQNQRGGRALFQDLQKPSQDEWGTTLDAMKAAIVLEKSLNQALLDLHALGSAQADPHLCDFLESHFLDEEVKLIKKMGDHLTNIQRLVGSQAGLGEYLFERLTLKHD
Beta-2 adrenergic receptor (Homo sapiens), sequence (P07550 whole entry, looked up): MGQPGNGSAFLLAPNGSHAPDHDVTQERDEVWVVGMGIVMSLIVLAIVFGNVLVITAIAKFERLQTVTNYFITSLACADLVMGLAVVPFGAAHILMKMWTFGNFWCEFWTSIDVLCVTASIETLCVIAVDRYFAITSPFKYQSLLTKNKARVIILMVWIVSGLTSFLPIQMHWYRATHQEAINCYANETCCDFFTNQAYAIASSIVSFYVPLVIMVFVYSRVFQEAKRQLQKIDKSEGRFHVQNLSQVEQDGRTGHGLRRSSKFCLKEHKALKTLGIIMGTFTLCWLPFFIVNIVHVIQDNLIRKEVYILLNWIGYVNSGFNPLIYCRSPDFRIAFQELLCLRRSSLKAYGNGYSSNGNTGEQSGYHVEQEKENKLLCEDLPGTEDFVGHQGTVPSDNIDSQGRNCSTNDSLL
Ubiquitin carboxyl-terminal hydrolase 2 (Homo sapiens), sequence (O75604 whole entry, looked up): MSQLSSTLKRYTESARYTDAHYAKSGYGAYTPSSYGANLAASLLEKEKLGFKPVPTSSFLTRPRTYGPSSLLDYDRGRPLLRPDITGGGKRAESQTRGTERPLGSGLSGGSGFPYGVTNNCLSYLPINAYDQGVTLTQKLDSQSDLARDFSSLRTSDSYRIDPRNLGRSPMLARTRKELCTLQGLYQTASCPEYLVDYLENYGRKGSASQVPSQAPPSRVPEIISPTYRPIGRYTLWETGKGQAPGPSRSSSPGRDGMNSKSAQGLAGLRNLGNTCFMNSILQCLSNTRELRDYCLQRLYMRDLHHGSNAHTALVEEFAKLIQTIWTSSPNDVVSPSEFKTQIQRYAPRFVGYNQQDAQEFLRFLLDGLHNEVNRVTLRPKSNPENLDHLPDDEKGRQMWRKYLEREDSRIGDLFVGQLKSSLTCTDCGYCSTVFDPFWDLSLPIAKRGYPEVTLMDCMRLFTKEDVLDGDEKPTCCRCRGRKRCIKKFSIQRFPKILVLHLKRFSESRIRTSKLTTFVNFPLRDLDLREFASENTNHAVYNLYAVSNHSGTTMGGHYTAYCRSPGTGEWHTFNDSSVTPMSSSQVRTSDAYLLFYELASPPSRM
ATP-dependent DNA helicase Q1 (Homo sapiens), sequence (P46063 whole entry, looked up): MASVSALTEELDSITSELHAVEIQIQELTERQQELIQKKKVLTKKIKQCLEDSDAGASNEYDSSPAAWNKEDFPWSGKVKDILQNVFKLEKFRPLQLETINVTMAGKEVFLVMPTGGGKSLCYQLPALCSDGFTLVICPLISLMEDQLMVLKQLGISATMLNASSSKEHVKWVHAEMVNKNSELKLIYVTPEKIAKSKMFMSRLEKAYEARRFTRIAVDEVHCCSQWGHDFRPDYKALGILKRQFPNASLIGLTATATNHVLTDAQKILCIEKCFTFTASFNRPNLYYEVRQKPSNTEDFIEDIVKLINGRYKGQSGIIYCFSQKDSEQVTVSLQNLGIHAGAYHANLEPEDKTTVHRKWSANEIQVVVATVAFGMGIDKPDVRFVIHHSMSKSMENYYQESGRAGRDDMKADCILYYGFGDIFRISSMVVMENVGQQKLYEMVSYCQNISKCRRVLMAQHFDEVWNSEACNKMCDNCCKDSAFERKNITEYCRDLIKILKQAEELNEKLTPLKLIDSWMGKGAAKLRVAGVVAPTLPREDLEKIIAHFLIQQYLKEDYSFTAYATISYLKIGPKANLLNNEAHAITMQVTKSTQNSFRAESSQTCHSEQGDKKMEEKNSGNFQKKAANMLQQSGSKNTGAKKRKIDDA

With `c1ccc(CN2CCC3(CCCc4ccccc43)CC2)cc1`, the Potency in assay [1] is 11.2 µM (active); in assay [2], 4.47 µM (active); in [3], 7.94 µM (active). Moreover, the Potency entry in [4], in assay [5], in [7], in [8], in [9] and in [10] was “inactive” in each case. In addition, the Potency result in [11] is “inactive”. In addition, the outcome in [6], in assay [12] and in assay [13] was inactive.

`Cc1nc(N=Nc2ccc(C(=O)O)cc2)c(COP(=O)(O)O)c(C=O)c1O`: the Potency entry in [1], in assay [2], in assay [3], in assay [4], in [5] and in [7] was “inactive” throughout. Moreover, the Potency result in [8], in assay [9], in assay [10] and in assay [11] was “inactive” each time. In addition, the call in [6], in assay [12], in assay [13] and in [14] was inactive.

Turning to `CC(=O)[C@H]1CCC2C3CC=C4C[C@@H](OS(=O)(=O)O)CC[C@]4(C)C3CC[C@@]21C` (stereo not given in full), the Potency result in [1], in assay [2], in assay [3], in assay [4], in assay [5] and in assay [7] was “inactive” in each case. In addition, the Potency result in assay [8], in assay [15], in assay [9], in assay [10] and in assay [11] was “inactive” in each case. Moreover, the call in assay [6], in [12], in [13] and in assay [14] was inactive.

`O=c1cc(O)cc(/C=C/c2ccc(O)c(O)c2)o1`: the Potency result in assay [1], in assay [4], in assay [5], in assay [7], in [8] and in assay [15] was “inactive” each time. Besides, the Potency entry in assay [9] and in assay [10] was “inactive” throughout. The figures for the Potency in assay [2], in assay [3] and in assay [11] were 11.2 µM (active), 11.2 µM (active) and 21.2 µM (active), respectively. Besides, the compound was classed as inactive in [6], in assay [12] and in assay [14].

For `NCCCCN=C(N)N`, the Potency entry in assay [1], in assay [2], in assay [3], in assay [4], in assay [5] and in assay [7] was “inactive” throughout. In addition, the Potency result in assay [8], in assay [15], in assay [9], in assay [10] and in assay [11] was “inactive” in each case. For the same compound, the result in assay [6], in assay [12] and in [13] was inactive.

Turning to `N[C@H]1CONC1=O`, the Potency entry in assay [1], in [2], in assay [3], in [4], in assay [5] and in [7] was “inactive” in each case. In addition, the Potency result in [8], in [15], in assay [9], in assay [10] and in assay [11] was “inactive” throughout. Besides, the compound was called inactive in assay [6], in assay [13] and in [14].

Regarding `CC1C(=O)N(C)C(=O)c2nc[nH]c21` (stereo not given), the Potency entry in [1], in assay [2], in [3], in [5], in assay [8] and in [15] was “inactive” each time. Further, the Potency result in assay [9], in [10] and in assay [11] was “inactive” in each case. Further, the outcome in [16], in assay [6], in assay [12] and in [14] was inactive.

As to `N[C@@H](CS(=O)O)C(=O)O`, the Potency result in assay [1], in [2], in assay [3], in [4], in assay [5] and in assay [7] was “inactive” throughout. In addition, the Potency entry in assay [15], in assay [9], in assay [10] and in assay [11] was “inactive” in each case. Moreover, the compound was classed as inactive in assay [6], in [13] and in assay [14].

Consider `CCCc1c(OCCCOc2ccc(OCC(=O)O)cc2)ccc(C(C)=O)c1O`, for which the Potency result in assay [1], in [2], in assay [3], in assay [4], in assay [5] and in [7] was “inactive” throughout. The Potency result in assay [15], in [9], in assay [10] and in assay [11] was “inactive” throughout. The compound was classed as inactive in assay [6], in assay [12] and in assay [14].

For `NC1(C(=O)O)CCc2cc(C(=O)O)ccc21` (stereo not given), the Potency result in assay [1], in [2], in [3], in [4], in assay [5] and in [7] was “inactive” in each case. Moreover, the Potency result in assay [15], in [9], in [10] and in assay [11] was “inactive” each time. Further, the call in assay [6] and in [14] was inactive.
